Source: PubChem BioAssay (NCATS)
Records with an inconclusive call do not appear. A call without a number means that no potency is given here. Unmarked numbers belong to inactive results. Activity calls are given as the source filed them. Unless noted, the call rests on the fitted dose curve; in most records, active means well fitted curve in the direction sought with a large enough effect; inconclusive means small, poorly fitted or top-dose-only effect, or another doubt; inactive means no such curve, though single readings can be large; an effect the other way counts as inactive or inconclusive.

What was measured:
[1] = molecular target: ATP-dependent 6-phosphofructokinase (Trypanosoma brucei brucei) (UniProt O15648); assay: qHTS Assay to Find Inhibitors of T. brucei phosphofructokinase: hit validation (AID 492961);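 further: luminescence reports ADP formed as PFK phosphorylates fructose-6-phosphate with ATP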
Sequence of ATP-dependent 6-phosphofructokinase (Trypanosoma brucei brucei) (O15648 whole entry, looked up): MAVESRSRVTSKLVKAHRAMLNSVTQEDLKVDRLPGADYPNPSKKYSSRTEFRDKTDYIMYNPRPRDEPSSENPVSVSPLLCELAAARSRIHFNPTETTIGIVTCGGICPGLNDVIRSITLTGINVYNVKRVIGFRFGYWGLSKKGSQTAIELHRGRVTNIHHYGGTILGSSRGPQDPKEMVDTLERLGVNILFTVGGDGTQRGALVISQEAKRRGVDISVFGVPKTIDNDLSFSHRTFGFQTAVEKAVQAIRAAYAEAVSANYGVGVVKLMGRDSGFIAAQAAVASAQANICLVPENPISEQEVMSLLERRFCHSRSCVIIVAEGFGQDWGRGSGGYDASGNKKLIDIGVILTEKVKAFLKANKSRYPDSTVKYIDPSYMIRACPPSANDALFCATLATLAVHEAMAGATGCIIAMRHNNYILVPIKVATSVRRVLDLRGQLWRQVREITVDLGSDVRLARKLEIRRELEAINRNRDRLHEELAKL
In short: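 Inhibition of parasite PFK is measured as reduced ADP formation, quantified via luciferase after ATP depletion. Assay used 0.1 mM ATP, 0.5 mM F6P, 1.25 nM enzyme, 45 min incubation.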

[2] = S16 Schwann cell PMP22 intronic element beta-lactamase assay (AID 624044; calls by dose curve; further: nearly all actives have a fitted effect of over 15% in size; further: potency means the concentration at half of the fitted maximal effect); settings: S16 rat Schwann cells, PMP22 element beta-lactamase FRET, 24 h; ratio activity, negative = inhibition: at 38.3 µM (top of the series)
In short: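 Rat S16 Schwann cells with beta-Lac driven by a PMP22 intronic element, compound-treated 24 h at 37 °C. LiveBLAzer FRET B/G read: 460 nm normalized to potassium clavulanate vs DMSO; 535 nm FRET as viability; concentration-effect curves classified.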

[3] = qHTS profiling for inhibitors of Plasmodium falciparum proliferation (AID 504749); further: potency means the concentration at half of the fitted maximal effect; on all read-outs here: nearly all actives have a fitted effect of over 60% in size; settings: P. falciparum in erythrocytes, SYBR Green DNA, 72 h; for activity, negative = inhibition: at 28.7 µM (top of the series)
In short: (§1)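 P. falciparum-infected erythrocytes (0.3% parasitemia, 2.5% hematocrit) incubated with compound 72 h at 37 C, 5% CO2. Parasite DNA detected by SYBR Green after lysis, overnight at room temperature; normalised to 0.29 uM artemisinin and DMSO.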

CP192 = assay: as above; settings: P. falciparum in erythrocytes, SYBR Green DNA, 72 h; series mostly up to 28.7 µM
In short: as §1

CP211 = assay: as above; settings: P. falciparum in erythrocytes, SYBR Green DNA, 72 h; series mostly up to 28.7 µM
In short: as §1

CP238 = assay: as above; settings: P. falciparum in erythrocytes, SYBR Green DNA, 72 h; series mostly up to 28.7 µM
In short: as §1

CP262 = assay: as above; settings: P. falciparum in erythrocytes, SYBR Green DNA, 72 h; series mostly up to 28.7 µM
In short: as §1

CP269 = assay: as above; settings: P. falciparum in erythrocytes, SYBR Green DNA, 72 h; series mostly up to 28.7 µM
In short: as §1

CP286 = assay: as above; settings: P. falciparum in erythrocytes, SYBR Green DNA, 72 h; series mostly up to 28.7 µM
In short: as §1

CP329 = assay: as above; settings: P. falciparum in erythrocytes, SYBR Green DNA, 72 h; series mostly up to 28.7 µM
In short: as §1

DFO2036 = assay: as above; settings: P. falciparum in erythrocytes, SYBR Green DNA, 72 h; series mostly up to 28.7 µM
In short: as §1

Dd2 = assay: as above; settings: P. falciparum in erythrocytes, SYBR Green DNA, 72 h; series mostly up to 28.7 µM
In short: as §1

FAB9 = assay: as above; settings: P. falciparum in erythrocytes, SYBR Green DNA, 72 h; series mostly up to 28.7 µM
In short: as §1

JCK = assay: as above; settings: P. falciparum in erythrocytes, SYBR Green DNA, 72 h; series mostly up to 28.7 µM
In short: as §1

N140 = assay: as above; settings: P. falciparum in erythrocytes, SYBR Green DNA, 72 h; series mostly up to 28.7 µM
In short: as §1

PC49 = assay: as above; settings: P. falciparum in erythrocytes, SYBR Green DNA, 72 h; series mostly up to 28.7 µM
In short: as §1

[4] = molecular target: Luciferin 4-monooxygenase (Photinus pyralis) (UniProt P08659); assay: Biochemical firefly luciferase enzyme assay for NPC (AID 624030);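 further: purified P. pyralis luciferase at 10 nM with luciferin and ATP substrate; nearly all actives have a fitted effect of over 70% in size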
Sequence of Luciferin 4-monooxygenase (Photinus pyralis) (P08659 whole entry, looked up): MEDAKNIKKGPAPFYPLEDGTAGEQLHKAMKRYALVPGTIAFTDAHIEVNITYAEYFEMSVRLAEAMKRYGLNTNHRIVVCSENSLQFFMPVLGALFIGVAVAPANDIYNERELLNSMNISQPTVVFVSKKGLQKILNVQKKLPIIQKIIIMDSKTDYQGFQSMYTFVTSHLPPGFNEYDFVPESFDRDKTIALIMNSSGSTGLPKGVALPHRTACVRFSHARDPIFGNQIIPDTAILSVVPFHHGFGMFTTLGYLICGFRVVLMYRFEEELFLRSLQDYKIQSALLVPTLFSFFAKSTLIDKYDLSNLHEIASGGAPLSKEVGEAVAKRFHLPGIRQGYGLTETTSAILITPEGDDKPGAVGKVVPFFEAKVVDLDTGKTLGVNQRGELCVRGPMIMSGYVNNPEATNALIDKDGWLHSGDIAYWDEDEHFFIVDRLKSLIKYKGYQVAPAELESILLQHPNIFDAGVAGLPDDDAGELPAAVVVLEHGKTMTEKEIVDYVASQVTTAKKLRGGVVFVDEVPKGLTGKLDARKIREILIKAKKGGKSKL
In short: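 Purified P. pyralis luciferase at 10 nM in 50 mM Tris Acetate (final), luminescence read within 5 minutes of enzyme addition to compounds. Activity normalised to PTC124 versus DMSO; concentration-response curves classed by r2, magnitude and activity.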

CP201 = assay: qHTS profiling for inhibitors of Plasmodium falciparum proliferation (AID 504749); further: nearly all actives have a fitted effect of over 60% in size; further: potency means the concentration at half of the fitted maximal effect; settings: P. falciparum in erythrocytes, SYBR Green DNA, 72 h; series mostly up to 28.7 µM
In short: as §1

CP315 = assay: as above; settings: P. falciparum in erythrocytes, SYBR Green DNA, 72 h; series mostly up to 28.7 µM
In short: as §1

CP325 = assay: as above; settings: P. falciparum in erythrocytes, SYBR Green DNA, 72 h; series mostly up to 28.7 µM
In short: as §1

CC(=O)C1(O)Cc2c(O)c3c(c(O)c2C(OC2CC(N)C(O)C(C)O2)C1)C(=O)c1c(O)cccc1C3=O (stereo not given)
Potency [1]: inactive
Potency [2]: 0.0999 µM (active)
Potency ([3]; parasite line A): 5.01 µM (active)
Potency ([3]; parasite line B): 11.2 µM (active)
Potency (CP192): 10.7 µM (active)
Potency (CP211): 9.53 µM (active)
Potency (CP238): 8.91 µM (active)
Potency (CP262): 12 µM (active)
Potency (CP269): 15.1 µM (active)
Potency (CP286): 3.16 µM (active)
Potency (CP329): 12 µM (active)
Potency (DFO2036): 7.94 µM (active)
Potency (Dd2): 4.47 µM (active)
Potency (FAB9): 11.2 µM (active)
Potency (JCK): 12.6 µM (active)
Potency (N140): 7.08 µM (active)
Potency (PC49): 6.31 µM (active)

C=C1NC(=O)c2cc(CN(C)c3ccc(C(=O)N[C@@H](CCC(=O)O)C(=O)O)s3)ccc2N1
Potency [1]: inactive
Potency [4]: inactive
Potency [2]: 0.0079 µM (active)
activity, negative = inhibition ([3]; parasite line A): 2.89%
activity, negative = inhibition ([3]; parasite line B): 4.82%
Potency (CP192): inactive
Potency (CP201): inactive
Potency (CP211): inactive
Potency (CP238): inactive
Potency (CP262): inactive
Potency (CP269): inactive
Potency (CP286): inactive
Potency (CP315): inactive
Potency (CP325): inactive
Potency (CP329): inactive
Potency (DFO2036): inactive
Potency (Dd2): inactive
Potency (FAB9): inactive
Potency (JCK): inactive
Potency (N140): inactive
Potency (PC49): inactive

N#C/C(=C1/SCC(c2ccccc2Cl)S1)n1ccnc1 (stereo not given)
Potency [1]: inactive
Potency [4]: inactive
Potency [2]: inactive
activity, negative = inhibition ([3]; parasite line A): -5.78%
activity, negative = inhibition ([3]; parasite line B): -14.7%
Potency (CP192): inactive
Potency (CP201): inactive
Potency (CP211): inactive
Potency (CP238): inactive
Potency (CP262): inactive
Potency (CP269): inactive
Potency (CP286): inactive
Potency (CP315): inactive
Potency (CP325): inactive
Potency (CP329): inactive
Potency (DFO2036): inactive
Potency (Dd2): inactive
Potency (FAB9): inactive
Potency (JCK): inactive
Potency (PC49): inactive

Nc1nc2[nH]cc(CCc3ccc(C(=O)NC(CCC(=O)O)C(=O)O)cc3)c2c(=O)[nH]1 (stereo not given)
Potency [1]: inactive
Potency [4]: inactive
Potency ([3]; parasite line A): 0.126 µM (active)
Potency ([3]; parasite line B): 0.199 µM (active)
Potency (CP192): 9.53 µM (active)
Potency (CP211): 3.79 µM (active)
Potency (CP238): 11.2 µM (active)
Potency (CP262): 0.426 µM (active)
Potency (CP315): 0.953 µM (active)
Potency (CP329): 1.2 µM (active)
Potency (DFO2036): 0.0631 µM (active)
Potency (Dd2): 5.01 µM (active)
Potency (FAB9): 0.316 µM (active)
Potency (JCK): 5.62 µM (active)
Potency (N140): 3.16 µM (active)
Potency (PC49): 0.562 µM (active)

CC(=O)OC1C([N+]2(C)CCCCC2)C[C@H]2C3CC[C@H]4C[C@H](OC(C)=O)C([N+]5(C)CCCCC5)CC4(C)C3CCC12C (stereo not given in full)
Potency [1]: inactive
Potency [4]: inactive
Potency [2]: inactive
activity, negative = inhibition ([3]; parasite line A): -25%
activity, negative = inhibition ([3]; parasite line B): 8.8%
Potency (CP238): inactive
Potency (CP262): inactive
Potency (CP286): inactive
Potency (DFO2036): inactive
Potency (Dd2): inactive
Potency (FAB9): inactive
Potency (JCK): inactive
Potency (N140): inactive
Potency (PC49): inactive

CC[C@@]1(O)CC2CN(CCc3c([nH]c4ccccc34)[C@](C(=O)OC)(c3cc4c(cc3OC)N(C)C3[C@@](O)(C(=O)OC)C(OC(C)=O)[C@]5(CC)C=CCN6CC[C@@]43C65)C2)C1 (stereo not given in full)
Potency [1]: inactive
Potency [4]: inactive
Potency [2]: 0.562 µM (active)
Potency ([3]; parasite line A): 2.51 µM (active)
Potency ([3]; parasite line B): 1.12 µM (active)
Potency (CP192): 3.38 µM (active)
Potency (CP211): 2.69 µM (active)
Potency (CP238): 3.16 µM (active)
Potency (CP262): 1.69 µM (active)
Potency (CP269): 3.01 µM (active)
Potency (CP286): 0.794 µM (active)
Potency (CP315): 3.38 µM (active)
Potency (CP329): 3.01 µM (active)
Potency (DFO2036): 0.891 µM (active)
Potency (Dd2): 0.355 µM (active)
Potency (JCK): 6.31 µM (active)
Potency (N140): 3.55 µM (active)
